# PubChem BioAssay (NCATS)
# Inconclusive results are not listed. The source made the active and inactive calls. The call rests on the fitted dose curve; in most records, active means well fitted curve in the direction sought with a large enough effect; inconclusive means small, poorly fitted or top-dose-only effect, or another doubt; inactive means no such curve, though single readings can be large or run the other way.
# Biological target: Protein phosphatase 1D (Homo sapiens) (UniProt O15297)
# Sequence (O15297 whole entry, looked up): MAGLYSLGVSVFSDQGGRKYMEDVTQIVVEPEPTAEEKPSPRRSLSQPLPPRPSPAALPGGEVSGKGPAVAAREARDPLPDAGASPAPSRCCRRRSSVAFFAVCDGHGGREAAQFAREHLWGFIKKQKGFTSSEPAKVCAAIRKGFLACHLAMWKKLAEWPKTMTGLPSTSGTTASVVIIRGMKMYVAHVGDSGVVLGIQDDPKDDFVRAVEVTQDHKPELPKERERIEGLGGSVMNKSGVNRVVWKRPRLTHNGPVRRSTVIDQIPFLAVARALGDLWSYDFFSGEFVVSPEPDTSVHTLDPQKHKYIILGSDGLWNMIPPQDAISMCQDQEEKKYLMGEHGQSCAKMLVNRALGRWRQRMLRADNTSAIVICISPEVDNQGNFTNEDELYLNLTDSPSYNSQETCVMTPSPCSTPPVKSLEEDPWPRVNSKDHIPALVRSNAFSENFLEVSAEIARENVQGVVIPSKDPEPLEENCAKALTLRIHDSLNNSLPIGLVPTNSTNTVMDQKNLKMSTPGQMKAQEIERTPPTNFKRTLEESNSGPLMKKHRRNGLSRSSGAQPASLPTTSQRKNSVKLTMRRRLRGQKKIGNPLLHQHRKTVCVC
# Test: Rhodamine-PBP qHTS Assay for Modulators of WT P53-Induced Phosphatase 1 (WIP1) (AID 1347425)
# Settings: recombinant WIP1, Rhodamine-PBP phosphate fluorescence, real-time; series mostly up to 57.5 µM
# From the text: Assay Provider (PI): Nathan Coussens Ph.D.
# National Center for Advancing Translational Sciences (NCATS), Rockville, MD
# National Institute of Health (NIH), Bethesda, Maryland
# WT P53-Induced Phosphatase 1 (WIP1) is a member of the magnesium-dependent serine/threonine protein phosphatase (PPM) family and is induced by P53 in response to DNA damage. In several human cancers, the WIP1 protein is overexpressed, which is generally associated with a worse prognosis. Although WIP1 is an attractive therapeutic target, no potent, selective, and bioactive small-molecule modulator with favorable pharmacokinetics has been reported. Phosphatase enzymes are among the most challenging targets for small molecules because of the difficulty of achieving both modulator selectivity and bioavailability. Another major obstacle has been the availability of robust and physiologically relevant phosphatase assays that are suitable for high-throughput screening.
# Here, we describe two orthogonal biochemical WIP1 activity assays that utilize phosphopeptides from native WIP1 substrates. We optimized a RapidFire MS assay to quantify the enzymatically dephosphorylated peptide reaction product in a 384-well format. Additionally, a redshifted Rhodamine-PBP fluorescence assay was optimized in a 1,536-well format to enable real-time WIP1 activity measurements through the detection of the orthogonal reaction product, Pi. We validated these two optimized assays by quantitative high-throughput screening against the National Center for Advancing Translational Sciences (NCATS) Pharmaceutical Collection and used secondary assays to confirm and evaluate inhibitors identified in the primary screen.
# SEQUENCE No. (e.g., 1, 2, 3, etc.); […] (e.g., Cells, Incubation, Reagent, etc.); VALUE; DESCRIPTION
# 1; Reagent; 3 uL; WIP1 (6.7 nM), Rh-PBP (13.3 uM), columns 1-48
# 3; Library Compounds; 23 nL; NCATS Pharmaceutical Collection, column 5-48
# 4; Control Compounds; DMSO in column 2, GSK2830371 (57.5 uM, final) in 3-fold serial dilutions in column 3, GSK2830371 (1.15 uM, final) in column 4
# 5; Time; 1 hr; incubation
# 6; Detection; fluorescence (f0); ViewLux, excitation filter = 525 nm, emission filter = 598 nm
# 7; Reagent; 1 uL; VEPP-pS-QETFS (40 uM), columns 2-48
# 8; Detection; fluorescence (f1); ViewLux, excitation filter = 525 nm, emission filter = 598 nm
# NOTES (numbers refer to sequence above)
# 1 & 2; Black medium binding Greiner 1536-well plates (# 789176-F); assay buffer: 50 mM Tris-HCl pH 7.5, 30 mM MgCl2, 1mM TCEP, 0.1 mM EGTA, 75 ug/mL BSA; dispensed with a BioRaptr liquid handler (Beckman Coulter).
# 3 & 4; Kalypsys pintool (equipped with 1536 pinhead, Wako USA) transfer. Tip wash sequence: DMSO, methanol, 3 sec vacuum dry.
# 5; Room temperature incubation.
# 7; VEPPL-pS-QETFS in assay buffer dispensed with a BioRaptr; final reaction conditions: 5 nM WIP1, 10 uM VEPPL-pS-QETFS, 10 uM Rh-PBP, 50 mM Tris-HCl pH 7.5, 30 mM MgCl2, 1 mM TCEP, 0.1 mM EGTA, 75 ug/mL BSA.
# 8; Measurement taken at 1 min intervals for 11 min. Delta readout = f1 - f0.
row,Structure (SMILES),outcome
1,Cc1cccc(C)c1NC(=O)C(C)N (stereo not given),inactive
2,CN(C)CCCN1c2ccccc2Sc2ccc(C(F)(F)F)cc21,inactive
3,CC(=O)Nc1nnc(S(N)(=O)=O)s1,inactive
4,CC(N=C(NC#N)Nc1ccncc1)C(C)(C)C (stereo not given),inactive
5,Cc1ccc(/C(=C\CN2CCCC2)c2ccccn2)cc1,inactive
6,C[C@]12CCC(=O)C=C1CC[C@@H]1[C@@H]2C(=O)C[C@@]2(C)[C@H]1CC[C@]2(O)C(=O)CO,inactive
7,CCNC(=O)N1CCN(CCCC(c2ccc(F)cc2)c2ccc(F)cc2)CC1,inactive
8,NC1=NCC2c3ccccc3Cc3ccccc3N12 (stereo not given),inactive
9,COc1ccc(CN(CCN(C)C)c2ccccn2)cc1,inactive
10,CC(=O)[C@]1(O)Cc2c(O)c3c(c(O)c2[C@@H](O[C@H]2C[C@H](N)[C@H](O)[C@H](C)O2)C1)C(=O)c1ccccc1C3=O,inactive
11,CN(C)[C@@H]1C(=O)C(C(N)=O)=C(O)[C@@]2(O)C(=O)C3=C(O)c4c(O)ccc(Cl)c4[C@@H](O)[C@H]3C[C@@H]12,inactive
12,Cc1cc(C)c(/C=C2\C(=O)Nc3ccccc32)[nH]1,inactive
13,CC1=NS(=O)(=O)c2cc(Cl)ccc2N1,inactive
14,Cc1nc2c([nH]1)c(=O)n(C)c(=O)n2Cc1ccco1,inactive
15,CO[C@@]1(NC(=O)CSCC#N)C(=O)N2C(C(=O)O)=C(CSc3nnnn3C)CS[C@@H]21,inactive
16,CC(C(=O)O)c1ccc(CC2CCCC2=O)cc1 (stereo not given),inactive
17,C[N+](C)(C)CCCCCCCCCC[N+](C)(C)C,inactive
18,C[n+]1cc2c3c(ccc2c2ccc4cc5c(cc4c21)OCO5)OCO3,inactive
19,CN1C(=O)CC[C@H]1c1cccnc1,inactive
20,COCCCC/C(=N\OCCN)c1ccc(C(F)(F)F)cc1,inactive

row,Structure (SMILES),outcome
1,CN(C)CCN(Cc1cccs1)c1ccccn1,inactive
2,C=CCc1ccccc1OCC(O)CNC(C)C (stereo not given),inactive
3,CNC1(C)C2CCC(C2)C1(C)C (stereo not given),inactive
4,CC(=O)OCC1=C(C(=O)O)N2C(=O)[C@@H](NC(=O)Cc3cccs3)[C@H]2SC1,inactive
5,OCCN1CCN(CCCN2c3ccccc3C=Cc3ccccc32)CC1,inactive
6,Nc1c2c(nc3ccccc13)CCCC2O (stereo not given),inactive
7,C[N+](C)(C)CCOC(=O)CCC(=O)OCC[N+](C)(C)C,inactive
8,CCCOc1ccccc1-c1nc2n[nH]nc2c(=O)[nH]1,inactive
9,NC(=O)N1c2ccccc2C=Cc2ccccc21,inactive
10,CC(C)NNC(=O)c1ccncc1,inactive
11,COc1cc2c(cc1OC)-c1cc(=Nc3c(C)cc(C)cc3C)n(C)c(=O)n1CC2,inactive
12,O=C1CC2(CCCC2)CC(=O)N1CCCCN1CCN(c2ncccn2)CC1,inactive
13,CC(=O)Oc1cc(C(C)C)c(OCCN(C)C)cc1C,inactive
14,CCc1c(C)[nH]c2c1C(=O)C(CN1CCOCC1)CC2 (stereo not given),inactive
15,Cc1ccc(S(=O)(=O)NC(=O)NN2CCCCCC2)cc1,inactive
16,NC/C=C/C(=O)O,inactive
17,Brc1c(NC2=NCCN2)ccc2nccnc12,inactive
18,c1cc(CN2CCCCC2)cc(OCCCNc2nc3ccccc3s2)c1,inactive
19,CN(C)C(=O)Oc1cccc([N+](C)(C)C)c1,inactive
20,CCO/C([O-])=N/c1c[n+](N2CCOCC2)no1,inactive
